Measured values from PubChem BioAssay (NCI).
About 83,000 compounds went through this panel and 20% of them were active in at least one assay; those are over-represented in the sample as a whole.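 Assay: single dose, 48 h. Readout: percent growth (0 = no net growth; negative = cell death). Active: <10.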 Values without a mark were called inactive. Activity calls are given as the source filed them.

What follows are compounds tested on HL-60(TB) leukemia (assay: NCI-60 one-dose screen, 48 h (100 = growth as untreated, 0 = no growth, -100 = all killed)). Conditions: 10 µM unless noted.

Compound	growth
CS(=O)(=O)Nc1ccc(-c2nn(-c3ccc(S(C)(=O)=O)cc3)cc2/C=C/C(=O)c2ccc(NC(=O)CO[N+](=O)[O-])cc2)cc1	107%
Cn1c(SCC(=O)c2cccs2)nc2ccccc2c1=O	91.8%
Oc1ccccc1-c1nnc(SCc2ccc(O)c3ncccc23)o1	26.3%
c1cc(-c2nc3ccc4[nH]ncc4c3c3c2CCCC3)[nH]n1	80.8%
CN1C(=S)N(C)C2C1NN=C1SC(c3ccccc3)=CC(=O)N12 (centres undefined)	80.7%
COc1ccc(Cn2cc3c(c2-c2ccccc2)CCCc2cnoc2-3)cc1[N+](=O)[O-]	27%
COC(=O)c1[nH]nc2c1C1(C(=O)N(C)c3ccccc31)C(C#N)=C(N)O2 (centres undefined)	107%
CC1(C)CC[C@]2(C(=O)N3CCCNCC3)CC[C@]3(C)C(=CC[C@@H]4[C@@]5(C)CCC(=O)C(C)(C)[C@@H]5CC[C@]43C)[C@H]2C1	104%
COc1cc(N=Cc2sc(Nc3nccs3)nc2O)cc(OC)c1OC	82.8%
CCc1cc2c(cc1Cl)nc1c(=O)[nH]c(=O)nc-1n2CCOCC(C)(C)C	82%
O=C(/C=C/c1ccc(F)cc1)Nc1cccc2cccnc12	93.7%
Oc1ccc(CSc2nnc(-c3ccccc3)o2)c2cccnc12	7.7% (active)
N#CC1=C2NCCCNc3oc(nc3C#N)Cc3ccccc3CC(=N1)O2	62.9%
N/C(=N\c1nc2c(Cl)cc(Cl)cc2s1)C(Cl)(Cl)Cl	4.49% (active)
